Bioassay records deposited in PubChem by National Center for Advancing Translational Sciences (NCATS).
ERK EGF inh: inhibitors of EGF-stimulated ERK signaling pathway. HEK293-V1b, EGF-stimulated phospho-ERK AlphaScreen. Potency, µM (doses to about 11.5 µM), for inactives: at the highest dose activity change, negative = inhibition, most hits filed as inhibitors. 130,000 tested, 0.41% active. AID 1454;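 further: plate controls were stimulated vehicle wells for no effect and unstimulated vehicle basal for full effect; nearly all actives have a fitted effect of over 55% in size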
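Homogeneous cell-based phospho-ERK assay: HEK293/V1b cells in 1% FBS, compound 30 min then EGF 5 min, AlphaScreen luminescence. Activity normalized between DMSO and 25 nM EGF controls; AC50 from Hill modelling.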
NPSR antagonist: antagonists of human neuropeptide S receptor cAMP signaling | AID 1461 | 220,000 tested, 1% active | Q6W5P4 | Potency, µM (highest dose often 38.3 µM), for inactives: at the highest dose activity change, negative = inhibition, hits mostly inhibitors | CHO-NPSR cells, cAMP TR-FRET, antagonist mode; further: on the % scale 0 is the no-effect control and ±100 the full control effect; nearly all actives have a fitted effect of over 50% in size
Target sequence (Q6W5P4 whole entry, looked up): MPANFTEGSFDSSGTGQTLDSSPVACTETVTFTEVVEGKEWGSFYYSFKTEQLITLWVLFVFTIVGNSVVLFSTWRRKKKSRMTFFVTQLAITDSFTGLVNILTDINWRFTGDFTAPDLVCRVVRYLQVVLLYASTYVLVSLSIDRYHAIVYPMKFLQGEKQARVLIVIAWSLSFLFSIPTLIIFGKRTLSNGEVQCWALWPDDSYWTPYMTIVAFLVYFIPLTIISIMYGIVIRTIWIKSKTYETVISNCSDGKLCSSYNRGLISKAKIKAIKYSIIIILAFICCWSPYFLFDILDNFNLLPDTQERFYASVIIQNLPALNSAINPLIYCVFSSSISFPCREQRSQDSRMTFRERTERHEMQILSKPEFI
HTT ATP protect: cytoprotection in Huntington HTT-Q103 PC12 cell model. PC12 HTT-Q103 induced, cytoprotection, ATP luminescence, 40 h. Potency, µM (top dose mostly 56.4 µM), without a hit: cytoprotection (ATP increase), hits mostly activators. 230,000 tested, 0.14% active. AID 1471; further: % of control where 0% means no effect; nearly all actives have a fitted effect of over 45% in size
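Stable PC12 Q103-GFP cells in serum-supplemented, phenol red-free DMEM; induction by tebufenozide at 100 nM final; compound dose series; cell viability quantified luminescently from ATP.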
IMPase Li cell: membrane-permeable IMPase blocker, potentiated with lithium. CHO-M1 cells, IP1 TR-FRET (IP-One), carbachol + lithium. Potency, µM (series often up to 59.4 µM), for the others: at the highest dose activity, negative = IMPase inhibition, most hits filed as inhibitors. 210,000 tested, 0.35% active. AID 1457;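 further: IP1 builds up when IMPase is blocked and the TR-FRET signal falls; plate controls were basal vehicle for no effect and high inhibitor control for full effect; nearly all actives have a fitted effect of over 50% in size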
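CHO cells stably expressing M1 receptor (2000/well) were cultured 16–30 h, then exposed to compounds with a small lithium addition for 30 min at 37C. IP1 was measured by TR-FRET competition; AC50 from Hill fits.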
HTT aggregate: reduces HttQ103-GFP aggregates in PC12 cells | 220,000 tested, 1.1% active | AID 1688 | PC12 HttQ103-GFP aggregates, Acumen cytometry, 40 h | Potency, µM (doses to about 46.1 µM), inactives show at the highest dose activity change, negative = inhibition, most hits filed as inhibitors; further: on the % scale 0 is the no-effect control and ±100 the full control effect; nearly all actives have a fitted effect of over 60% in size
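PC12/HTTQ103-GFP, ecdysone-inducible; teb 100 nM; cpd qHTS titration; GFP aggregates read on laser cytometer, Ex 488/Em 500-530 nm.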
Starred values were filed as active, the others as inactive; ? = inconclusive; . = no result shown; [ ] = dose if it differs, or a comment. Hits are enriched below; roughly 1.9% of the tested compounds scored in any of these assays. The call rests on the fitted dose curve; in most records, active means well fitted curve in the direction sought with a large enough effect; inconclusive means small, poorly fitted or top-dose-only effect, or another doubt; inactive means no such curve, though single readings can be large; an effect the other way counts as inactive or inconclusive. Potency means the concentration at half of the fitted maximal effect.

SMILES | ERK EGF inh | NPSR antagonist | HTT ATP protect | IMPase Li cell | HTT aggregate
CC(C(=O)O)C1CCC2C3CC=C4CC(O)CC[C@@]4(C)C3CC[C@]12C (some centres undefined) | 27.0% | . | . | -0.4% | .
COc1ccc(S(=O)(=O)Nc2ccccc2SC)cc1C | . | -22.1%[46.1 µM] | -0.9%[10 µM] | 11.2µM* | ?
CNC(=O)c1nnsc1S(=O)c1ccc(Cl)cc1 (centres undefined) | -3.0% | -45.1% | -142.1% | 23.6% | 14.1µM*
CSCCC(N)C(=O)NC(CC(C)C)C(=O)NC(Cc1ccccc1)C(=O)O (centres undefined) | 8.6% | . | . | -2.1% | .
COC(=O)c1ccccc1S(=O)(=O)N1CCc2nc(-c3ccccc3)c3c(c2C1)CO[C@@H](C)C3 | . | . | -4.4%[10 µM] | 13.1% | .
Cc1cc(C(=O)OCc2nnc(-c3ccccc3)o2)c(C)n1-c1ccccc1 | . | -27.2%[46.1 µM] | -33.3% | 15.6%[38.3 µM] | 11.2µM*
CC(C)(C)c1ccc(C(=O)c2c[nH]c(C(=O)NCc3cccnc3)c2)cc1 | . | -19.0%[46.1 µM] | 6.7%[10 µM] | 8.7% | -15.1%
COc1ccc(NS(=O)(=O)c2cc(NC(=O)C3CC3)ccc2N2CCOCC2)cc1 | -32.7% | -35.3% | . | -0.5% | 28.6%
O=C(O)C12CC3(C(=O)O)CC(C(=O)O)(CC(C(=O)O)(C1)C3=O)C2=O | . | . | -6.4%[10 µM] | -0.8% | .
Cc1nnc(-c2ccccc2)c(=O)n1/N=C/c1c(O)ccc2ccccc12 | . | -10.0%[46.1 µM] | -50.7% | -0.3%[38.3 µM] | 3.16µM*
COc1ccc(OC)c(CNc2nc3ccccc3n2CCN2CCCCC2)c1 | . | ? | 6.8% | 14.6%[38.3 µM] | 6.5%
COCCn1c(=NC(=O)c2sc3ccccc3c2Cl)sc2cc(S(N)(=O)=O)ccc21 | -0.6% | -27.8% | 9.4%[10 µM] | 11.2µM* | 32.6%
O=C(Nc1cccc(Cl)c1)Nc1nnc(-c2ccncc2)s1 | 0.5% | -25.3% | 41.4%[10 µM] | 7.1% | 12.6µM*
Cc1ccc(C(=O)c2cc3ccccc3o2)cc1[N+](=O)[O-] | 22.4µM* | -10.7% | -9.8% | 10.1% | -15.8%
Cc1cc(SCCC(=O)O)nc2ccccc12 | . | 13.6%[7.67 µM] | 0.2% | 11.2µM* | 5.1%
COc1ccc(-c2cc(C3CCN(c4cc(Cl)nc(N)n4)CC3)[nH]n2)cc1 | . | -20.9%[46.1 µM] | -96.5% | 7.6%[38.3 µM] | 12.6µM*
Cc1ccc(N=N/C(=C\O)C(=O)c2ccc(Cl)cc2)cc1 | 6.0% | 7.94µM* | -16.0%[10 µM] | 22.3% | ?
CCOc1cc([C@@H]2C[C@H]3CN(c4ccccc4)C(=O)[C@]34CCCN24)ccc1OC | -8.3% | 22.3% | -161.3% | . | 7.08µM*
N#CCCn1c(=O)c(-c2ccc(F)cc2)nc2cnc(OCc3ccccc3)nc21 | . | . | ? | -15.1% | .
CCCCCCCCCCCC(=O)[O][Sn]([CH2]CCC)([CH2]CCC)[O]C(=O)CCCCCCCCCCC | . | . | -70.7% | . | -2.9%
N[C@H](Cc1cccc(-c2ccccc2CP(=O)(O)O)c1)C(=O)O | . | . | -19.5%[1.9 µM] | . | .
Oc1c(C(c2ccccn2)N2CCCCC2)cc(Cl)c2cccnc12 (centres undefined) | 1.6%[57.5 µM] | -56.5% | -140.7% | 7.9% | 25.1µM*
CC(=O)C1=C(C)NC(SCC(N)=O)=C(C#N)C1c1ccco1 (centres undefined) | 0.7% | 6.7% | -9.8% | 4.8% | -3.6%
OCCCn1c(-c2ccccc2)nc(=S)c2c1CCCC2 | . | ? | 2.82µM* | ? | .
COc1cc(C(=O)O/N=C2\C=CC(=O)C(C)=C2)cc(OC)c1OC | . | -9.2%[46.1 µM] | -113.3% | 35.6%[38.3 µM] | 11.2µM*
SMILES | ERK EGF inh | NPSR antagonist | HTT ATP protect | IMPase Li cell | HTT aggregate
COC(=O)c1c(NC(=O)c2cccnc2)sc(C(=O)N(C)C)c1C | 7.7% | 13.0% | 1.26µM* | -6.3% | 2.0%
CCOC(=O)C1=C(c2cccc(Oc3ccccc3)c2)NC(=S)NC1C (centres undefined) | . | ? | -8.9% | 34.9%[38.3 µM] | 11.2µM*
CCC(C)(C)C | . | . | -1.1% | 10.0% | .
CC(C(=O)N1CCN(Cc2ccccc2)CC1)c1ccc([N+](=O)[O-])cc1 (centres undefined) | -1.0%[57.5 µM] | -4.7% | -6.7%[10 µM] | . | -2.7%[9.22 µM]
COc1cc2ncnc(NCc3ccco3)c2cc1OC | 22.4µM* | 8.3% | -4.8% | 6.1% | -17.6%[9.22 µM]
CCc1ccc2c(c1)C1(NN=C(c3ccc(C)cc3)S1)C(=O)N2 (centres undefined) | 2.5% | 0.5% | 14.9%[10 µM] | 14.9% | 22.4µM*
